This is a sample that favours compounds with a hit; in the whole collection about 2.6% have one here.
HIF-2a inh = HIF-2a inhibition; 786-0 RCC cells HIF-2a reporter, luciferase luminescence, overnight; inhibition, % at 18.8 µM; hit rate 0.72% among 360,000;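 active = inhibition of the luminescence signal of 40% or more relative to plate controls, in a single-dose primary screen at 18.75 µM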
KKLEB cytotox = reduces viability of KKLEB cystic fibrosis airway cells; hit rate 0.36% among 360,000; AID 602141; activity change (cytotoxicity), % at 5 µM; KKLEB CF airway cells viability, ATPlite luminescence, overnight; active compounds read low; cells stimulated with P. aeruginosa culture filtrate;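 active = corrected activity change at or below -50% at 5 µM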
Peg3 promoter = inhibitors of Peg3 promoter; HeLa PEG-Prom luciferase reporter, luminescence, overnight; inhibition, % at 20 µM; hit rate 1.7% among 360,000;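 active = inhibition of at least 50% at 20 µM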
Shn3 3UTR inh = reduces Shn3 3'UTR luciferase signal in osteoblasts | inhibition, % at 12.5 µM | hit rate 0.52% among 360,000 | Clone20 osteoblast Shn3 3'UTR firefly luciferase, 24 h;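 active = mean inhibition of at least 75% with every replicate also reaching 75%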;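 also: 0% = median of neutral control wells and 100% = pilot-screen positive control compound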
CF NFkB block = inhibitors of cystic fibrosis induced NF-kB; KKLEB NF-kB-GFP reporter, PAF-induced, GFP fluorescence overnight; inhibition, % at 5 µM; hit rate 0.86% among 360,000;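 active = at least 50% inhibition at 5 µM, scaled per plate between neutral and stimulator controls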;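 also: PAF is a Pseudomonas aeruginosa culture filtrate used as stimulus; plate controls were PAF-stimulated DMSO wells for no effect and unstimulated DMSO wells for full effect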
The depositor's hits bear a star; ? = inconclusive; nt = no result given.

SMILES	HIF-2a inh	KKLEB cytotox	Peg3 promoter	Shn3 3UTR inh	CF NFkB block
CN(C(=O)c1cccc(NC(=O)Cc2ccc(NC(=O)C3CCCN(C(=O)C4CCCC4)C3)cc2)c1)C1CC1 (stereo not drawn)	-11	8	-26	1	-26
CCOC(=O)c1c(NC(=O)Cc2ccccc2)sc2c1CC(C)(C)NC2(C)C	1	-22	21	6	10
O=C(CCCN1C(=O)/C(=C/c2cccs2)SC1=S)Nc1ccccc1O	4	-1	13	-3	7
CCOc1ccc(C(=O)Nc2cccc(C(=O)O)c2)cc1Cl	63*	9	20	-13	-1
CC(=O)C1CCC2C3CCC4=CC(=O)CCC4(C)C3(Br)C(=O)CC12C (stereo not drawn)	-3	4	12	11	0
CCN(CC)CCNC(=O)c1cc(-c2ccc(Br)s2)nc2ccccc12	-35	-8	101*	-7	-2
COc1ccc(Nc2cc(NCCCO)c([N+](=O)[O-])c3nonc23)cc1	-9	-6	30	19	-14
CC(=NNC(=S)SCc1ccccc1)c1ccccn1	-154	10	94*	?	29
c1ccc(CC2CCN(c3ncnc4sccc34)CC2)cc1	-65	4	-44	90*	-6
COc1ccc(/C=C/c2ccc3cccc(O)c3n2)c(OC)c1OC	-187	-15	86*	19	-27
O=C(O)c1ccc(N/N=C/c2ccncc2)cc1	-33	4	-11	-4	-2
CCN(CC)C(=O)Cn1cc(C(=O)C(=O)N2CCN(Cc3ccccc3)CC2)c2ccccc21	18	-17	14	13	-10
COc1ccc(NC(=O)CN(C)CC(=O)Nc2cccc(F)c2)cc1S(=O)(=O)N1CCCCC1	19	-2	21	1	0
O=C(CCCN1C(=O)/C(=C/c2cccs2)SC1=S)NNC(=O)c1ccncc1	12	-3	-4	-1	-3
COc1cccc(/C=N/NC(=O)CNC(=O)COc2ccccc2)c1O	8	10	43	8	-14
CC1(C(=O)Nc2ccc3nc[nH]c3c2)CCN1C(=O)CCc1ccccc1 (stereo not drawn)	11	16	10	-3	-26
Cc1ccc(-c2noc(CCC(=O)NCC3CCCO3)n2)cc1 (stereo not drawn)	-9	-13	0	-16	8
Cc1c(C(=O)NCC2COc3ccccc3O2)oc2ccc(S(=O)(=O)N3CC(C)CC(C)C3)cc12 (stereo not drawn)	17	7	32	65	5
O=C(C1CCCN(S(=O)(=O)c2ccc(F)cc2)C1)N(Cc1cccs1)C1CC1 (stereo not drawn)	14	6	18	20	-5
CCN1CCN(Cc2ccc(NC(=O)c3ccc(C)c(NC(=O)c4nccnc4N)c3)cc2C(F)(F)F)CC1	9	-19	81*	36	71*
CCCc1cc(=O)oc2c(CNc3ccc(OCC)cc3)c(O)ccc12	13	-3	36	-11	53*
COc1ccc(C(C)(C)C)cc1NC(=O)COC(=O)CSCc1c(C)noc1C	-3	-5	10	-8	18
N#C/C(=C\c1ccc(N2CCOCC2)o1)c1ccccc1	-260	14	-313	92*	-40
O=C(c1[nH]c(C(F)(F)F)nc1-c1ccccc1)N1CCN(c2ccccc2)CC1	8	-12	22	5	6
O=C(CCl)Nc1cn(-c2ccccc2)nc1-c1ccccc1	-65	-71*	84*	-17	46
SMILES	HIF-2a inh	KKLEB cytotox	Peg3 promoter	Shn3 3UTR inh	CF NFkB block
O=C(Cn1ncc2c([nH]c3ccccc32)c1=O)Nc1ccc(CN2CCCCC2)cc1	7	-11	73*	-33	1
CC(C)(C)NC(=O)NC(=O)CN1CCN(c2ccc(O)cc2)CC1	7	5	18	87*	-13
O=C(NCC1CCCO1)c1cc2c([nH]c3ccccc32)c(-c2cccc(Cl)c2)n1 (stereo not drawn)	-22	1	53*	52	-11
CCCCNC(=S)N(C)/N=C/c1c(F)c(F)c(F)c(F)c1F	19	-1	71*	21	-16
CCOC(=O)N1CCN(c2nc3ccccn3c(=O)c2C=O)CC1	8	-9	23	7	-12
Cc1ccc(C(=O)NCCNc2nc3cc(C)c(C)cc3cc2C)cc1	22	-12	61*	0	12
Nc1nc(-c2ccc(F)cc2)cc(C(F)(F)F)n1	7	-15	-13	-3	23
CCC1(c2ccccc2)ON(c2c(Br)cccc2Br)C1=O (stereo not drawn)	33	7	73*	-26	24
CN(C)S(=O)(=O)c1ccc(C(=O)Nc2nnc(SCC(=O)NCC3CCCO3)s2)cc1 (stereo not drawn)	-24	5	-3	7	-21
O=C1Cc2c([nH]c3ccc([N+](=O)[O-])cc23)-c2ccccc2N1	-57	-29	108*	53	84*
COc1cc(OC)c(OC)cc1/C=C1\CC(C)C/C(=C\c2cc(OC)c(OC)cc2OC)C1=O (stereo not drawn)	29	9	58*	94*	22
CC(c1nccs1)N(C)C(=O)CCc1nnc(-c2ccc(-c3ccccc3)cc2)o1 (stereo not drawn)	10	-8	-72	4	-5
COc1ccc(C(=O)/C=C2\C(=O)Nc3ccc(Br)cc32)cc1	-43	-14	76*	37	11
CC(C)C[C@H]1CNC(=S)N1CC1CCN(CC2CCC(C(C)(C)C)CC2)CC1 (stereo partly drawn)	-13	-3	37	93*	19
COc1ccc(NC(=O)CSc2nc3[nH]c(=O)cc(O)c3s2)c(OC)c1	9	7	-2	-9	0
CCn1cc(C(=O)N[C@@H](CCSC)C(=O)NCCO)c(=O)c2cc3c(cc21)OCO3	17	11	16	-12	8
C[C@]12c3[nH]c4ccc(Cl)cc4c3CCN1C(=O)[C@@H](CC(=O)NCC13CC4CC(CC(C4)C1)C3)C[C@@H]2C(=O)N1CCCCC1	-16	-24	56*	34	37
COc1ccc(OC)c(NC(=O)COC(=O)c2ccc(S(=O)(=O)N3CCCCC3)cc2)c1	11	12	6	3	-6
O=C(O)CSc1nnc(COc2cccc3ccccc23)n1Cc1ccccc1	22	1	-3	1	-13
CCOc1cc(CNC2CCCC2)cc(Cl)c1OCc1ccc(F)cc1	-1	-21	91*	36	11
COc1ccccc1NS(=O)(=O)c1cc(NC(=O)CCC2CCCC2)ccc1N1CCOCC1	13	-10	-17	-1	13
Cc1ccc(NC(=O)c2ncn(CCCN[C@H](C)c3cccc4ccccc34)n2)cc1C	-29	4	85*	-5	14
COc1ccc2[nH]c3c(c2c1)CCN1C(=O)C(CC(=O)NCCc2ccccn2)C[C@H](C(=O)N2CCCCC2)[C@@]31CCc1ccccc1 (stereo partly drawn)	7	-13	6	8	21
O=C(COC(=O)c1cc(Br)ccc1O)NC12CC3CC(CC(C3)C1)C2	0	12	2	12	-11
